# Results with a measured potency or affinity are listed apart. Results filed as inconclusive are left out. The source made the active and inactive calls.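 The calls were made as follows: active = signal loss from cell killing with fitted potency at or below twice the top valid dose; inconclusive = flat drop of 30 to 70%, or unreliable curve fit; inactive = opposite direction, flat within 30%, or weaker potency.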
# Test: viability loss in A549 lung cancer cells – cell-based, cherry-picks, 26 µM top dose, cytotoxicity control, dose response (AID 1053119)
# Settings: CellTiter-Glo ATP luminescence, 72 h; series mostly up to 26 µM
row,Compound,outcome
1,Cc1cccc(N2CCN(S(=O)(=O)c3cn(C)cn3)CC2)c1C,inactive
2,O=C(Nc1ccccc1F)N1C[C@@H]2[C@H](c3ccccc31)[C@H](CO)N2C(=O)C1CCOCC1,inactive
3,Nc1nc(-c2cc3c(cc2Cl)OCCO3)cs1,inactive
4,CC1CN(C(=O)c2cc3c(=O)n4ccccc4nc3n2C)CC(C)O1 (configuration not stated),inactive
5,COCC(=O)Nc1ccc2c(c1)C(=O)N(C)[C@@H]1CC[C@@H](CC(=O)NCc3ccccc3Cl)O[C@H]1CO2,inactive
6,O=S(=O)(c1ccccc1F)N1CC[C@@H]2[C@H]1c1cc(-c3cccc(F)c3)ccc1N[C@@H]2CO,inactive
7,O=C(CCC(=O)c1cccs1)NCc1cccnc1,inactive
8,COCC(=O)Nc1ccc2c(c1)C(=O)N(C)[C@@H]1CC[C@H](CC(=O)NCc3ccccc3Cl)O[C@@H]1CO2,inactive
9,C[C@H](O)C#Cc1ccc2c(c1)O[C@@H](CN(C)C)[C@H](C)CN([C@H](C)CO)S2(=O)=O,inactive
10,COCC(C)n1c(SCc2nc(N)nc(Nc3ccccc3C)n2)nc2ccccc2c1=O (configuration not stated),inactive
11,CC(C)Cc1nnc(NC(=O)CSc2nc(N)cc(=O)[nH]2)s1,inactive
12,CC(C)CNC(=O)c1coc(=O)c(Br)c1,inactive
13,CCOC(=O)C1=C(C)Nc2nc3ccccc3n2C1c1ccncc1 (configuration not stated),inactive
14,CCN1CCN(C(c2ccccc2)c2nnnn2Cc2ccccc2)CC1 (configuration not stated),inactive
15,CN(C)c1ccc(-c2ccnc3c2CC(C)(C(=O)NCC2CC2)O3)cc1 (configuration not stated),inactive
16,C[C@@H]1CN([C@@H](C)CO)C(=O)c2cc(NC(=O)CCCN(C)C)ccc2O[C@@H]1CN(C)Cc1ccc(-c2ccccc2)cc1,inactive
17,COc1ccc(-c2csc(CCn3nc(C)cc3C)n2)cc1OC,inactive
18,C[C@H](O)C#Cc1ccc2c(c1)O[C@@H](CN(C)C)[C@H](C)CN([C@@H](C)CO)S2(=O)=O,inactive
19,CO[C@@H]1CN(C)C(=O)c2ccc(NC(=O)c3ccc(-c4ccccc4)cc3)cc2OC[C@@H](C)NC[C@@H]1C,inactive

row,Compound,outcome
1,CC(NC(=O)CSc1ccc(S(=O)(=O)N2CCOCC2)cn1)c1ccc(Cl)cc1Cl (configuration not stated),inactive
2,O=C(Nc1nc(-c2ccncc2)cs1)C1COc2ccccc2O1 (configuration not stated),inactive
3,C[C@H]1CN([C@@H](C)CO)C(=O)c2cc(-c3ccccc3)cnc2O[C@H]1CN(C)C(=O)c1cccc(F)c1,inactive
4,C[C@H]1CN([C@@H](C)CO)C(=O)c2cc(NC(=O)CCCN(C)C)ccc2O[C@@H]1CN(C)Cc1ccc(-c2ccccc2)cc1,inactive
5,CN1c2ccc(-c3ccccc3)cc2[C@H]2[C@H](CCN2C(=O)CN2CCOCC2)[C@@H]1CO,inactive
6,CSc1ccccc1C(=O)C1CCCN(C(=O)CCc2cccnc2)C1 (configuration not stated),inactive
7,C[C@@H]1CN([C@@H](C)CO)C(=O)c2cc(-c3ccccc3)cnc2O[C@@H]1CN(C)Cc1ccccc1,inactive
8,Cc1ccc(N(CC(=O)NCc2ccco2)S(=O)(=O)c2ccccc2)cc1,inactive
9,Cc1ccc(Nc2nnc(SCc3ccccc3)s2)cc1,inactive
10,COCC(=O)Nc1ccc2c(c1)C(=O)N(C)[C@H]1CC[C@@H](CC(=O)NCc3ccccc3Cl)O[C@H]1CO2,inactive
11,C[C@H]1CN([C@@H](C)CO)C(=O)c2cc(-c3ccccc3)cnc2O[C@H]1CN(C)Cc1ccccc1,inactive
12,O=S(=O)(c1ccccc1F)N1CC[C@@H]2[C@@H](CO)Nc3ccc(-c4cccc(F)c4)cc3[C@@H]21,inactive
13,Fc1cnc(N2CCN(c3ccccc3)CC2)nc1N1CCN(c2ccccc2)CC1,inactive
14,CO[C@H]1CN(C)C(=O)c2cc(NC(=O)Nc3cc(Cl)cc(Cl)c3)ccc2OC[C@H](C)NC[C@@H]1C,inactive
15,C[C@@H]1CN([C@@H](C)CO)C(=O)c2cc(-c3ccccc3)cnc2O[C@@H]1CN(C)C(=O)c1cccc(F)c1,inactive
16,COC(=O)C[C@@H]1CC[C@H]2[C@H](COc3ccc(NC(=O)Cc4cccs4)cc3C(=O)N2C)O1,inactive
17,Cn1cnc(S(=O)(=O)N2CCN(c3ccccc3)CC2)c1,inactive
18,O=C(c1cccnc1)N1C[C@H]2[C@@H](c3ccccc31)[C@@H](CO)N2CC1CCCC1,inactive
